Bioassay records from PubChem BioAssay.
Sampled rows, rich in hits. Any-hit rate of the full collection: about 1.8%.
SSB-PriA inh = inhibitors of Klebsiella pneumoniae PriA binding to SSB C-terminal tail; inhibition, % at 33 µM; 430,000 compounds, 0.6% hits; AlphaScreen SSBct-PriA binding, biotinylated peptide; AID 1272365; in the data active = inhibition mostly above about 37%, no sharp cut-off; inactive = mostly below about 20%;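 note: plate controls were negative control peptide for no effect and reference peptide for full effect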
MazEF act = increases E. coli MazEF RNase cleavage of RNA; 350,000 compounds, 0.32% hits; P0AE70; activation, % at 20 µM; AID 504720; FAM/BHQ RNA-DNA oligo cleavage fluorescence, 5 h; in the data active = activation above about 50%
Target sequence (P0AE70 whole entry, looked up): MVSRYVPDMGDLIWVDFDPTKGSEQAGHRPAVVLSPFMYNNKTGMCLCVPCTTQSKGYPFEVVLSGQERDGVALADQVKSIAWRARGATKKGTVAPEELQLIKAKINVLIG
PfHsp40 rescue = rescue of PfHsp40-mediated yeast toxicity; S. cerevisiae expressing PfHsp40, growth rescue, ATP luminescence; AID 504582; 340,000 compounds, 0.68% hits; growth rescue, % at 12.5 µM; in the data active = growth rescue above about 28%, passing the limit was not always enough;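 note: yeast W303a lacking pdr1 and pdr3 grown in galactose medium; growth measured after three days at 30 °C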
PrP 5UTR inh = inhibition of PrP 5' UTR reporter expression; cell-based PrP 5' UTR mRNA reporter, plate reader; inhibition, % (concentration not given with the values); 340,000 compounds, 0.35% hits; AID 488862; in the data active = inhibition above about 52%; note: 0 = median of the neutral control wells
PrPC TRFRET = inhibitors of human cell surface prion protein PrPC; P04156; TR-FRET read-out; inhibition, % at 13.8 µM; 370,000 compounds, 0.43% hits; AID 720596; in the data active = inhibition above about 24%; note: 0% = median of the test wells and 100% = reference compound wells
The depositor's hits bear a star; / = no result given; + = active, no number; ! = a repeat was not active.

SMILES	SSB-PriA inh	MazEF act	PfHsp40 rescue	PrP 5UTR inh	PrPC TRFRET
COc1ccc(CCNC(=O)NCCc2csc(-c3ccc(Cl)cc3)n2)cc1	-2.0	/	/	/	/
CN(C)c1ccc(NS(=O)(=O)c2cc(Cl)ccc2Cl)cc1	34.9	10.6	-0.2	-18.5	5.0
COc1ccccc1N(C)S(=O)(=O)c1ccc(C(=O)N2CCCc3ccccc32)cc1	-7.5	11.2	-0.7	-19.9	11.7
COc1ccc(OC)c(Nc2nc(CC(=O)Nc3ccc(C)cc3)cs2)c1	31.0*	/	/	/	/
CC(=O)c1sc(NC(=O)C2COc3ccccc3O2)nc1C (stereo not given)	-3.4	7.3	-1.1	32.4	40.5*
CC[C@]12c3[nH]c4cc(-c5ccco5)ccc4c3CCN1C(=O)[C@@H](CC(=O)NC/C=C(\C)CCC=C(C)C)C[C@@H]2C(=O)N1CCN(C(=O)C2CC2)CC1	0.0	-6.8	1.1	-24.7	-3.6
COCC(=O)Oc1c(S(=O)(=O)c2ccc(C)cc2)c(C)nn1-c1ccccc1	-1.1	-2.5	157.3*	-3.2	-1.4
CN1\C(=C/C=C/C=C/C=[N+](C)C)C(C)(C)c2ccccc21	/	477.0*	0.8	-0.8	6.8
O=C(C1CCC1)N(CCc1cccs1)C1CC1	-10.0	/	/	/	/
O=c1c2cc(Br)ccc2nc(-c2ccccc2)n1O	-9.8	4.6	128.0*	-13.6	7.2
O=C(O)CSc1cccc2cccnc12	65.0*!	-0.1	-1.8	12.6	3.5
COc1ccc(N(C(=O)c2ccncc2)S(=O)(=O)c2ccc(F)cc2)cc1	/	/	435.8*	-5.7	4.5
CCOc1ccc(NC(=O)CSc2nnc(-c3ccccn3)n2N)cc1	63.9*!	3.0	0.3	7.8	-1.9
Cc1ccc(-c2[nH]c3cc(C(N)=O)ccc3c(=O)c2O)cc1	-7.1	5.2	44.2*	-17.9	-30.1
Fc1ccc(C2=Nn3c(nnc3C3CCCCC3)SC2)cc1	/	/	/	/	0.7
CCc1nnc(NC(=O)c2cc(Cl)ccn2)s1	81.2*	20.7	4.8	-4.6	7.9
Cn1c(/C(C#N)=C(\O)COc2ccc3ccccc3c2)nc2ccccc21	-7.1	173.7*	1.0	-1.6	2.7
Cc1c(-n2c(-c3ccccc3)csc2=NC(=O)c2ccccc2)c(=O)n(-c2ccccc2)n1C	44.0*	/	/	/	/
Cc1ccc(NC(=O)C(=O)N2CCC(Cc3ccccc3)CC2)c([N+](=O)[O-])c1	39.0*	/	/	/	/
COc1ccc(Br)cc1C(=O)NCc1cccnc1	-1.1	-0.3	34.5*	-8.5	-0.1
O=C(Nc1nnc(C2CC2)o1)c1ccc(S(=O)(=O)N2CCCCC2)cc1	0.5	2.6	-0.4	-19.7	0.2
COc1ccc(OC)c(Nc2nc(CC(=O)NCc3ccc(F)cc3)cs2)c1	18.0*	/	/	/	/
COCC(=O)NCc1ccc2c(c1)cc(C)n2C	-10.9	-22.3	-0.6	-1.0	-9.0
CCC(C)(C)NC(=O)CN(Cc1cccs1)C(=O)C(=O)Nc1ccc2c(c1)OCCO2	-8.5	-14.4	0.3	2.4	-0.6
Clc1nc(-c2ccccn2)nc2scc(-c3ccccc3)c12	-9.2	1.1	399.6*	-16.4	-0.1
SMILES	SSB-PriA inh	MazEF act	PfHsp40 rescue	PrP 5UTR inh	PrPC TRFRET
CCCCN(CCCC)c1ncnc2nc[nH]c12	-4.4	2.1	137.8*	9.5	-13.8
Cc1ccc(C(=O)O)cc1NC(=S)NC(=O)c1ccc(-c2ccccc2)cc1	-14.0	-17.8	113.0*	-10.7	6.5
O=C(Cc1ccsc1)Nc1ccc2c(c1)CCCN2C(=O)c1ccccc1	5.0	/	/	/	/
CCCCn1c(N)c(N(CCOC)C(=O)C2CCN(S(=O)(=O)c3ccc(Cl)cc3)CC2)c(=O)[nH]c1=O	-11.8	3.3	-0.4	-11.5	-3.6
CCCSC(=S)c1c(C)[nH]n(-c2ccccc2)c1=O	4.7	-8.6	305.0*	-18.9	8.3
CCOc1ccc(C(=O)Nc2ccc(Cc3ccncc3)cc2)cc1Br	-2.3	-3.6	59.7*	-6.1	-1.4
COc1c(C(CC(C)C)OC(C)=O)ccc2c1C(=O)OCc1cc(C)cc(O)c1O2 (stereo not given)	2.1	-0.2	161.0*	-7.2	18.9
O=C(COC(=O)c1ccc([N+](=O)[O-])o1)Nc1ccc2c(c1)OCO2	-1.4	8.1	66.9*	-25.3	-21.9
CCOc1ccc(S(=O)(=O)Nc2cc(Cl)c(O)c3ccccc23)cc1	9.0	/	/	/	/
CCOc1cc(N2CCOCC2)c(OCC)cc1NC(=O)COC(=O)/C=C/c1ccc(OC(F)F)cc1	-6.1	-3.2	-0.6	-28.0	-4.1
CC(C)(C)OC(=O)N1CCC(c2cc(C(N)=O)n[nH]2)CC1	39.0*	/	/	/	/
O=C(/C=C/c1ccc(F)cc1)NCCCN1CCN(CCCNC(=O)/C=C/c2ccc(F)cc2)CC1	-5.5	-0.1	37.1*	-6.1	-2.8
COC(=O)/C(C#N)=C1/C=Cc2ccccc2N1	/	-1.4	-0.4	-44.6	-3.3
O=C(COc1ccccc1)Nc1nnc(S(=O)(=O)N2CCCCCC2)s1	94.5*	4.8	-0.9	-1.3	-5.9
Cc1ccc(C(=O)NCCCNc2ccc(C(F)(F)F)cc2[N+](=O)[O-])cc1	-26.6	3.7	2.0	-24.0	-6.4
Cc1ccc(C(=O)N2O[C@]34C=C[C@]25C[C@@H](O)CC[C@]5(C)C3CC[C@]2(C)[C@@H]([C@H](C)/C=C/[C@H](C)C(C)C)CC[C@H]24)cc1 (stereo not given in full)	/	/	/	/	3.2
Cc1ccc(C(=O)COC(=O)CSc2cccc3cccnc23)c(C)c1	77.8*	-6.5	3.0	-11.3	6.4
O=[N+]([O-])c1ccccc1NCCOc1ccccc1	38.6*	-2.9	1.8	-140.9	-7.1
Cc1cc(C(=O)NNC(=O)c2ccc(Cl)cc2)c2ccccc2n1	-17.8	2.4	65.4*	-18.8	2.8
CC(=O)c1cccc(NC(=O)c2ccc(NC(=O)CCS(=O)(=O)c3cccs3)cc2)c1	-14.4	-5.4	0.0	-5.6	3.8
O=C(Nc1ccccc1N1CCCC1)c1cc(S(=O)(=O)N2CCOCC2)ccc1Cl	1.0	-0.5	-0.9	-17.8	3.1
CC(C)C1Cc2c(sc3ncnc(NN)c23)CO1 (stereo not given)	45.6*	-2.2	-0.4	-11.3	-8.5
Cc1ccc(Nc2nc(-c3ccc(O)c(O)c3)cs2)nc1	12.0	-3.6	/	/	24.3
Cc1c(C)c2c(OCC(=O)NCC3CCC(C(=O)O)CC3)cc3c(c2oc1=O)CCC(C)(C)O3 (stereo not given)	/	/	/	/	-1.1
O=C(NCCCNc1ccc(C(F)(F)F)cc1[N+](=O)[O-])c1ccc(F)cc1	-14.8	61.5*	-0.2	-13.9	2.8
SMILES	SSB-PriA inh	MazEF act	PfHsp40 rescue	PrP 5UTR inh	PrPC TRFRET
COc1ccccc1NC(=O)Nc1nnc(CC(=O)Nc2ccccc2C)s1	-12.2	-3.2	-0.6	76.5*	4.8
NC(N)=N/N=C/c1ccc(N(c2ccccc2)c2ccccc2)cc1	/	-5.3	105.5*	-14.9	-1.4
O=C(NCCCN1CCN(CCCNC(=O)c2ccccc2F)CC1)c1ccccc1F	61.3*	-4.5	-1.1	4.8	-7.1
CCOC(=O)N1CCN(Cc2ccc(O)c3ncccc23)CC1	87.8*	-3.8	/	/	-0.3
COC(=O)N1CCC(CNC(=O)C(=O)NCCC2=CCCCC2)CC1	-4.0	/	/	/	/
CN(C)C(CNC(=O)c1cc(S(=O)(=O)N(C)c2ccc(F)cc2)ccc1Cl)c1cccs1 (stereo not given)	-0.1	2.8	0.2	-16.2	-0.3
